Laboratory results from PubChem BioAssay (NCI).
About 83,000 compounds went through this panel and 20% of them were active in at least one assay; those are over-represented in the sample as a whole.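 Negative percent growth values reflect cell death: -40 means 40% of the cells present at the start died, and -100 means all died.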 Activity calls are given as the source filed them. How the source made its calls: active means growth percent below 10; inactive means the rest.

system: A498 renal; test: NCI-60 one-dose screen, 48 h (100 = growth as untreated, 0 = no growth, -100 = all killed); conditions: 10 µM unless noted

Row | Structure (SMILES) | growth
1 | Fc1ccc(-c2cc3nc(C(Cl)Cl)nc(-c4ccccc4)n3n2)cc1 | -59.9% (active)
2 | O=C(c1ccc(Cl)cc1)C1[C@H](c2ccc(Cl)cc2)[C@@H](c2ccccc2)NC12C(=O)Nc1ccc(Br)cc12 (stereo partly specified) | 59.2% (inactive)
3 | COc1ccccc1C(=O)CSc1nc(Nc2ccc(S(N)(=O)=O)cc2)c2ccccc2n1 | 99.8% (inactive)
4 | CC(C)(C)Nc1nc2c(OCCc3ccccc3)cccn2c1-c1ccccc1Cl | -23% (active)
5 | CNC(=O)c1cc(-c2ccc(NC(=O)Nc3ccc(N4CCOCC4)c(C(F)(F)F)c3)cc2)nc2cccnc12 | 79.9% (inactive)
6 | CS(=O)(=O)c1ccc(-n2cc(/C=C/C(=O)c3ccc(NC(=O)CO[N+](=O)[O-])cc3)c(-c3ccc(Cl)cc3)n2)cc1 | 117% (inactive)
7 | Cc1[nH]nc2ncc(C#Cc3cncc(C(=O)Nc4ccc(CN5CCN(C)CC5)c(C(F)(F)F)c4)c3)cc12 | -17.7% (active)
8 | CCN1C(=S)N(CC)C2C1N=C(SC)N2/N=C/C=C/c1ccccc1[N+](=O)[O-] (stereo unspecified) | 111% (inactive)
9 | C/C(=C(/c1ccc(Cl)cc1)c1ccc(OCCN)cc1)c1ccc(C)cc1 | 97.4% (inactive)
10 | O=[N+]([O-])c1ccc(O)c2ncccc12 | 55.7% (inactive)
11 | Cc1cc(=O)oc2cc(OCCCOc3ccc(/C=C/C(=O)Nc4ccc(Cl)cc4)cc3)ccc12 | 57.7% (inactive)
12 | Cc1ccc(-c2nc(C(Cl)Cl)nc3cc(-c4ccccc4)nn23)cc1 | -31.3% (active)
13 | Nc1cc(-c2c[nH]c3ccc(F)cc23)nc2cc(-c3c[nH]c4ccc(F)cc34)nn12 | 67.8% (inactive)
14 | COc1cccc(N2CCN(c3ncnc4c3[nH]c3ccc(F)cc34)C[C@@H]2C)c1 | -23.1% (active)
15 | Cc1ccc(/C=C/c2nn3c(-c4ccco4)nnc3s2)cc1C | 87% (inactive)
16 | CCN1C(=S)N(CC)C2C1NN=C1SC(c3ccccc3)=CC(=O)N12 (stereo unspecified) | 118% (inactive)
17 | CC(C)NC(=O)c1cc(-c2ccc(NC(=O)Nc3ccc(N4CCOCC4)c(C(F)(F)F)c3)cc2)nc2cccnc12 | 25.6% (inactive)
18 | Cn1cc(-c2cc(N)n3nc(-c4cn(C)c5ccc(Cl)cc45)cc3n2)c2cc(Cl)ccc21 | 73.1% (inactive)
19 | NS(=O)(=O)c1cccc(Nc2nc(SCC(=O)c3ccc(Cl)cc3)nc3ccccc23)c1 | 85.2% (inactive)

Row | Structure (SMILES) | growth
20 | Cc1sc2c(c1C)c(=O)nc1c(-c3nc(-c4ccc(F)cc4)no3)n[nH]n12 | 98.6% (inactive)
21 | CN1C(=O)N(c2ccccc2)C2N=C(N/N=C/c3ccccc3)SC21 (stereo unspecified) | -18.8% (active)
22 | O=C1C2=C(C(=O)c3c(O)cccc31)C(c1ccco1)c1sc(=O)[nH]c1S2 (stereo unspecified) | 17.1% (inactive)
23 | N[C@@H](Cc1cn(-c2c3ccccc3nc3ccccc23)nn1)C(=O)O | 102% (inactive)
24 | Cc1sc2nc(NCc3ccccc3Cl)[nH]c(=O)c2c1C | 81.3% (inactive)
25 | COc1ccccc1/C=C/C=N/NC1=NC2C(S1)N(C)C(=O)N2C (stereo unspecified) | -18.2% (active)
26 | CC(=O)Nc1cc(F)cc(-c2ccc3[nH]cc(-c4ccccc4)c3n2)c1 | -20.1% (active)
27 | O=C(CSc1nc2sc3c(c2c(=O)n1-c1ccc(Cl)cc1)CCCC3)N/N=C/c1ccc(F)cc1 | 96.8% (inactive)
28 | Cc1ccccc1NC(=O)/C=C/c1ccc(OCCOc2ccc3c(C)cc(=O)oc3c2)cc1 | 81.3% (inactive)
29 | CCN(CC)c1ccc(C=O)c(OCc2cn(CC(=O)Nc3ccc(Cl)cc3)nn2)c1 | 89.2% (inactive)
30 | CC(C)(C)OC(=O)N1C(=O)c2c(c3c4ccccc4[nH]c3c3ccc4ccccc4c23)C1=O | -2.67% (active)
31 | O=C(CSc1nc2sc3c(c2c(=O)n1-c1ccc(Cl)cc1)CCCC3)NNC(=O)Nc1cccc(C(F)(F)F)c1 | -5.48% (active)
32 | CC(=O)Oc1ccccc1C(=O)Nc1cc(C(C)C)ccc1C | -29.4% (active)
33 | N#Cc1c(-c2ccc(Cl)cc2)nc(SCc2ccc(F)cc2)nc1N1CCNCC1 | 65% (inactive)
34 | COc1ccc(NC(=O)c2sc3nc(-c4cnccn4)cc(-c4cccs4)c3c2N)cc1 | 49.5% (inactive)
35 | CNC(=O)c1cc(-c2ccc(NC(=O)Nc3ccc(N4CCN(C)CC4)c(C(F)(F)F)c3)cc2)nc2cccnc12 | 40.9% (inactive)
36 | O=C(CSc1nccc(=O)[nH]1)Nc1ccc(-c2nc3ccccc3[nH]2)cc1 | 116% (inactive)
37 | O=C1c2c(c3c4cccnc4[nH]c3c3ccc4ccccc4c23)C(=O)N1CCO | 57% (inactive)
38 | CN1CCN(Cc2ccc(NC(=O)c3cncc(C#Cc4cnc5ccc(N6CCSCC6)nn45)c3)cc2C(F)(F)F)CC1 | -81.9% (active)

system: CCRF-CEM leukemia; test: as above; conditions: 10 µM unless noted

Row | Structure (SMILES) | growth
39 | Fc1ccc(-c2cc3nc(C(Cl)Cl)nc(-c4ccccc4)n3n2)cc1 | 55.7% (inactive)
40 | O=C(c1ccc(Cl)cc1)C1[C@H](c2ccc(Cl)cc2)[C@@H](c2ccccc2)NC12C(=O)Nc1ccc(Br)cc12 (stereo partly specified) | 36.8% (inactive)
41 | COc1ccccc1C(=O)CSc1nc(Nc2ccc(S(N)(=O)=O)cc2)c2ccccc2n1 | 87.3% (inactive)
42 | CC(C)(C)Nc1nc2c(OCCc3ccccc3)cccn2c1-c1ccccc1Cl | 1.24% (active)
43 | CNC(=O)c1cc(-c2ccc(NC(=O)Nc3ccc(N4CCOCC4)c(C(F)(F)F)c3)cc2)nc2cccnc12 | 40.5% (inactive)
44 | CS(=O)(=O)c1ccc(-n2cc(/C=C/C(=O)c3ccc(NC(=O)CO[N+](=O)[O-])cc3)c(-c3ccc(Cl)cc3)n2)cc1 | 107% (inactive)
45 | Cc1[nH]nc2ncc(C#Cc3cncc(C(=O)Nc4ccc(CN5CCN(C)CC5)c(C(F)(F)F)c4)c3)cc12 | 20.9% (inactive)
46 | CCN1C(=S)N(CC)C2C1N=C(SC)N2/N=C/C=C/c1ccccc1[N+](=O)[O-] (stereo unspecified) | 93.1% (inactive)
47 | C/C(=C(/c1ccc(Cl)cc1)c1ccc(OCCN)cc1)c1ccc(C)cc1 | 98.9% (inactive)
48 | O=[N+]([O-])c1ccc(O)c2ncccc12 | 17.7% (inactive)
49 | Cc1cc(=O)oc2cc(OCCCOc3ccc(/C=C/C(=O)Nc4ccc(Cl)cc4)cc3)ccc12 | 68.2% (inactive)
50 | Cc1ccc(-c2nc(C(Cl)Cl)nc3cc(-c4ccccc4)nn23)cc1 | 37.8% (inactive)
51 | Nc1cc(-c2c[nH]c3ccc(F)cc23)nc2cc(-c3c[nH]c4ccc(F)cc34)nn12 | 7.99% (active)
52 | COc1cccc(N2CCN(c3ncnc4c3[nH]c3ccc(F)cc34)C[C@@H]2C)c1 | -16.1% (active)
53 | Cc1ccc(/C=C/c2nn3c(-c4ccco4)nnc3s2)cc1C | 104% (inactive)
54 | CCN1C(=S)N(CC)C2C1NN=C1SC(c3ccccc3)=CC(=O)N12 (stereo unspecified) | 97.5% (inactive)
55 | CC(C)NC(=O)c1cc(-c2ccc(NC(=O)Nc3ccc(N4CCOCC4)c(C(F)(F)F)c3)cc2)nc2cccnc12 | 44.3% (inactive)
56 | Cn1cc(-c2cc(N)n3nc(-c4cn(C)c5ccc(Cl)cc45)cc3n2)c2cc(Cl)ccc21 | 24.8% (inactive)
57 | NS(=O)(=O)c1cccc(Nc2nc(SCC(=O)c3ccc(Cl)cc3)nc3ccccc23)c1 | 85.7% (inactive)

Row | Structure (SMILES) | growth
58 | Cc1sc2c(c1C)c(=O)nc1c(-c3nc(-c4ccc(F)cc4)no3)n[nH]n12 | 104% (inactive)
59 | CN1C(=O)N(c2ccccc2)C2N=C(N/N=C/c3ccccc3)SC21 (stereo unspecified) | 17.1% (inactive)
60 | O=C1C2=C(C(=O)c3c(O)cccc31)C(c1ccco1)c1sc(=O)[nH]c1S2 (stereo unspecified) | 13% (inactive)
61 | N[C@@H](Cc1cn(-c2c3ccccc3nc3ccccc23)nn1)C(=O)O | 97.3% (inactive)
62 | Cc1sc2nc(NCc3ccccc3Cl)[nH]c(=O)c2c1C | 65.3% (inactive)
63 | COc1ccccc1/C=C/C=N/NC1=NC2C(S1)N(C)C(=O)N2C (stereo unspecified) | 15.3% (inactive)
64 | CC(=O)Nc1cc(F)cc(-c2ccc3[nH]cc(-c4ccccc4)c3n2)c1 | 16.9% (inactive)
65 | O=C(CSc1nc2sc3c(c2c(=O)n1-c1ccc(Cl)cc1)CCCC3)N/N=C/c1ccc(F)cc1 | 65.9% (inactive)
66 | Cc1ccccc1NC(=O)/C=C/c1ccc(OCCOc2ccc3c(C)cc(=O)oc3c2)cc1 | 95.7% (inactive)
67 | CCN(CC)c1ccc(C=O)c(OCc2cn(CC(=O)Nc3ccc(Cl)cc3)nn2)c1 | 72.7% (inactive)
68 | CC(C)(C)OC(=O)N1C(=O)c2c(c3c4ccccc4[nH]c3c3ccc4ccccc4c23)C1=O | 44.4% (inactive)
69 | O=C(CSc1nc2sc3c(c2c(=O)n1-c1ccc(Cl)cc1)CCCC3)NNC(=O)Nc1cccc(C(F)(F)F)c1 | 17.1% (inactive)
70 | CC(=O)Oc1ccccc1C(=O)Nc1cc(C(C)C)ccc1C | 14.6% (inactive)
71 | N#Cc1c(-c2ccc(Cl)cc2)nc(SCc2ccc(F)cc2)nc1N1CCNCC1 | 37% (inactive)
72 | COc1ccc(NC(=O)c2sc3nc(-c4cnccn4)cc(-c4cccs4)c3c2N)cc1 | 94.6% (inactive)
73 | CNC(=O)c1cc(-c2ccc(NC(=O)Nc3ccc(N4CCN(C)CC4)c(C(F)(F)F)c3)cc2)nc2cccnc12 | -15.1% (active)
74 | O=C(CSc1nccc(=O)[nH]1)Nc1ccc(-c2nc3ccccc3[nH]2)cc1 | 101% (inactive)
75 | O=C1c2c(c3c4cccnc4[nH]c3c3ccc4ccccc4c23)C(=O)N1CCO | 42.8% (inactive)
76 | CN1CCN(Cc2ccc(NC(=O)c3cncc(C#Cc4cnc5ccc(N6CCSCC6)nn45)c3)cc2C(F)(F)F)CC1 | 3.28% (active)
